The nature of test [1]: Caspase-3/7 induction in CHO-K1 cells by small molecules, qHTS cell viability counter screen (AID 1346979). Also: nearly all actives have a fitted effect of over 35% in size. Also: potency is read from the fitted curve at half-maximal effect. The gist of the method:
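Cells (CHO-K1, wild type) are plated at 1,500 per well and incubated 5hr. Test compounds in DMSO are then pinned in, followed by 16hr at 37C and 5% CO2. Viability is read by CellTiter-Fluor fluorescence after 1hr.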

The nature of test [2]: Caspase-3/7 induction in CHO-K1 cells by small molecules, qHTS assay (AID 1346980). Also: nearly all actives have a fitted effect of over 15% in size. Also: potency is read from the fitted curve at half-maximal effect. The gist of the method: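 Wild-type cells were seeded at 1,500 per well and settled 5 hr at 37 C, 5% CO2, then exposed to DMSO-dissolved compounds for 17 hr. Caspase-Glo 3/7 reagent was added, and luminescence was read after 30min at room temperature.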
A short description of test [3]: Caspase-3/7 induction in HepG2 cells by small molecules, qHTS cell viability counter screen (AID 1346981). Also: nearly all actives have a fitted effect of over 30% in size. Also: potency is read from the fitted curve at half-maximal effect. The gist of the method: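 Cell viability is measured as a cytotoxicity counter screen alongside the Caspase-Glo 3/7 readout in identical wells. Wild-type HepG2 cells are treated with test compounds for 16 hr at 37 C before CellTiter-Fluor addition and a 1-hr incubation.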

Test [4] concerns the target Nuclear receptor subfamily 1 group I member 2 (Homo sapiens) (UniProt O75469). The experiment in a line: Human pregnane X receptor (PXR) small molecule agonists, qHTS assay (AID 1346982). Also: nearly all actives have a fitted effect of over 35% in size. Also: potency is read from the fitted curve at half-maximal effect. The gist of the method: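 Cells: HepG2 stably carrying PXR-Luc. Medium held 5% charcoal-stripped FBS. Compounds in DMSO added after 5 hr plating, incubated 24 hr, then luminescence quantified with ONE-Glo.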

Test [5] has the same target. The experiment in a line: CYP3A4 induction through human pregnane X receptor (PXR) by small molecules, qHTS assay (AID 1346984). Also: nearly all actives have a fitted effect of over 40% in size. The gist of the method:
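Quantitative HTS in DPX-2 cells, i.e. HepG2 transfected with PXR response element and CYP3A4-promoter luciferase. Compounds in DMSO incubated 24hr at 37C; then P450-Glo CYP3A4 substrate, 3uM final, 3hr; One-Glo luminescence.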

Test [6] shares this target. The experiment in a line: Human pregnane X receptor (PXR) activation by small molecules, qHTS assay (AID 1346985). Also: nearly all actives have a fitted effect of over 40% in size. In short, it runs like this:
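DPX-2 cells (HepG2 co-transfected with a PXR response element and a CYP3A4-promoter luciferase construct) were seeded at 2,000 per well, rested 5 hr at 37C, then exposed to DMSO-dissolved compounds for 24 hr. Activation was read as luciferase luminescence.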

The target of test [7] is Cytochrome P450 2D6 (Homo sapiens) (UniProt P10635). Description: Cytochrome P450 Family 2 Subfamily D Member 6 (CYP2D6) small molecule antagonists: luciferase reporter qHTS assay (AID 1671196). Also: nearly all actives have a fitted effect of over 50% in size. Also: potency is read from the fitted curve at half-maximal effect. The gist of the method:
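Enzyme and proluciferin substrate were first combined with test chemical for 10 min at room temperature. Adding NADPH regeneration solution started a 1 h reaction, stopped with luciferin detection reagent and read by luminescence 20 min later.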

For test [8], the target named is Cytochrome P450 2C19 (Homo sapiens) (UniProt P33261). Description: Cytochrome P450 Family 2 Subfamily C Member 19 (CYP2C19) small molecule antagonists: luciferase reporter qHTS assay (AID 1671197). Also: nearly all actives have a fitted effect of over 65% in size. Also: potency is read from the fitted curve at half-maximal effect. In short, it runs like this: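 Relative luminescence units recorded 20 min after the detection reagent stopped a 1 h, 37C CYP2C19 reaction on proluciferin substrate, which was started by NADPH regeneration following 10 min room-temperature compound preincubation; ketoconazole positive control.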

For test [9], the target named is Cytochrome P450 2C9 (Homo sapiens) (UniProt P11712). Description: Cytochrome P450 Family 2 Subfamily C Member 9 (CYP2C9) small molecule antagonists: luciferase reporter qHTS assay (AID 1671198). Also: nearly all actives have a fitted effect of over 50% in size. Also: potency is read from the fitted curve at half-maximal effect. In short, it runs like this:
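CYP2C9 activity was measured with a P450-Glo proluciferin substrate. Enzyme–substrate mix was held with compound for 10 min at room temperature, then NADPH regeneration solution was added for 1 h at 37C. Luciferin product was read as luminescence.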

The target in test [10] is Cytochrome P450 1A2 (Homo sapiens) (UniProt P05177). The experiment in a line: Cytochrome P450 Family 1 Subfamily A Member 2 (CYP1A2) small molecule antagonists: luciferase reporter qHTS assay (AID 1671199). Also: nearly all actives have a fitted effect of over 50% in size. Also: potency is read from the fitted curve at half-maximal effect. In short, it runs like this:
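Compounds were incubated with CYP1A2 and a luminogenic proluciferin substrate for 10 min at room temperature before the reaction was started with NADPH regeneration solution. After 1 h, detection reagent was added and light output, proportional to CYP activity, was recorded.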

Test [11] concerns the target Voltage-gated inwardly rectifying potassium channel KCNH2 (Homo sapiens) (UniProt Q12809). Description: Human Ether-a-go-go-Related Gene (hERG) channel small molecule antagonists: fluorescence cell-based qHTS assay (AID 1671200). Also: nearly all actives have a fitted effect of over 50% in size. Also: potency is read from the fitted curve at half-maximal effect. In short, it runs like this:
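Channel function was assessed by thallium flux. Cells seeded the previous day and kept at 37 C took up FluxOR II dye over 1 h in the dark at room temperature, then sat another 10 min before stimulation.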

The target in test [12] is Cytochrome P450 3A4 (Homo sapiens) (UniProt P08684). The experiment in a line: Cytochrome P450 Family 3 Subfamily A Member 4 (CYP3A4) small molecule antagonists: luciferase reporter qHTS assay (AID 1671201). Also: nearly all actives have a fitted effect of over 50% in size. Also: potency is read from the fitted curve at half-maximal effect. The gist of the method:
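Compounds in DMSO were pin-transferred onto CYP3A4 enzyme-substrate mix and held 10 min at room temperature. NADPH regenerating solution started the reaction for 1 h; luciferin detection reagent stopped it, and luminescence was read after 20 min.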

The structures appear in SMILES notation. Where “and” joins values, the source holds several entries; their conditions need not be identical. Identical values can stand only once. Records with an inconclusive call do not appear. The source holds several records for some structures; these can differ, active in one and inactive in another. Calls of active or inactive are those of the source. Calls follow the shape of the dose curve; as a rule, active = well fitted curve in the direction sought with a large enough effect in the repeat runs; inconclusive = weak or mixed curves; inactive = no such curve, though single readings can be large; an effect the other way counts as inactive or inconclusive.

Sequence of Cytochrome P450 3A4 (Homo sapiens) (P08684 whole entry, looked up): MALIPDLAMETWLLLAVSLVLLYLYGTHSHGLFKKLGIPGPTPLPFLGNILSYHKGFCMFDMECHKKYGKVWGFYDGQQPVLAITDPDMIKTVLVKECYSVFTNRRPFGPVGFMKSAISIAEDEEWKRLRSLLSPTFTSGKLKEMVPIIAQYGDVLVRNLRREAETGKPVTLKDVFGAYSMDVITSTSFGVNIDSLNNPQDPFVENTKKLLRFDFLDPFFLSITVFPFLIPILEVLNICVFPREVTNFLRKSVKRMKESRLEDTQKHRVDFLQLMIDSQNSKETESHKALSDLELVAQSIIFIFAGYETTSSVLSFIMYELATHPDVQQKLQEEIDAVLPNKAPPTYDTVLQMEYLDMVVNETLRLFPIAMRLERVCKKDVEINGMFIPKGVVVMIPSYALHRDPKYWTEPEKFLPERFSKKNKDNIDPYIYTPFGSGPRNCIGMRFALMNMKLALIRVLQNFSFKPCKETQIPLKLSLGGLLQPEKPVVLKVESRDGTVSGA
Sequence of Nuclear receptor subfamily 1 group I member 2 (Homo sapiens) (O75469 whole entry, looked up): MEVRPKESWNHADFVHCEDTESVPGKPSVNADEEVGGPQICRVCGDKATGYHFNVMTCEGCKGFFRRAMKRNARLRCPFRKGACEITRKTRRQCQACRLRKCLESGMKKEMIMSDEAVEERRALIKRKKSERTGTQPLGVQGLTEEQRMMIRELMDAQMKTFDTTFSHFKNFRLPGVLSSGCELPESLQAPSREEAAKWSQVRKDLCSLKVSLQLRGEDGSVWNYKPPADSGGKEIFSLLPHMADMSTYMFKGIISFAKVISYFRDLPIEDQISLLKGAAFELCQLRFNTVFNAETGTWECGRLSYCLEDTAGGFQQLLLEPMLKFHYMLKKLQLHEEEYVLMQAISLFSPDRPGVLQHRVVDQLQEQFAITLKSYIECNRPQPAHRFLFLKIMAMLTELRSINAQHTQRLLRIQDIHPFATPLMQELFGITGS
Sequence of Cytochrome P450 2D6 (Homo sapiens) (P10635 whole entry, looked up): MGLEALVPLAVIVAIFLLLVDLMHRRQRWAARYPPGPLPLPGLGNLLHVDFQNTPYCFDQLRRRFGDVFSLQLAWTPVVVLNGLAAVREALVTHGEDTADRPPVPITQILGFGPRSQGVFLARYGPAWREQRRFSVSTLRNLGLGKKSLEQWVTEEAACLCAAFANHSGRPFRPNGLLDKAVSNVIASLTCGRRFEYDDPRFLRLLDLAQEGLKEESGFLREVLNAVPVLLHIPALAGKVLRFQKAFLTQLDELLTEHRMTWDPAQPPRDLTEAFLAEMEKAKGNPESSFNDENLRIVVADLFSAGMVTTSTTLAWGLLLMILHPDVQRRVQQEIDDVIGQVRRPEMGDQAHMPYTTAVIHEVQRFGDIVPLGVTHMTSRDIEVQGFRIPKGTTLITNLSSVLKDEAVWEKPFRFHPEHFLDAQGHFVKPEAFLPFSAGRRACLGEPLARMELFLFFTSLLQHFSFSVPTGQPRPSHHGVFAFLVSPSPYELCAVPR
Sequence of Cytochrome P450 2C9 (Homo sapiens) (P11712 whole entry, looked up): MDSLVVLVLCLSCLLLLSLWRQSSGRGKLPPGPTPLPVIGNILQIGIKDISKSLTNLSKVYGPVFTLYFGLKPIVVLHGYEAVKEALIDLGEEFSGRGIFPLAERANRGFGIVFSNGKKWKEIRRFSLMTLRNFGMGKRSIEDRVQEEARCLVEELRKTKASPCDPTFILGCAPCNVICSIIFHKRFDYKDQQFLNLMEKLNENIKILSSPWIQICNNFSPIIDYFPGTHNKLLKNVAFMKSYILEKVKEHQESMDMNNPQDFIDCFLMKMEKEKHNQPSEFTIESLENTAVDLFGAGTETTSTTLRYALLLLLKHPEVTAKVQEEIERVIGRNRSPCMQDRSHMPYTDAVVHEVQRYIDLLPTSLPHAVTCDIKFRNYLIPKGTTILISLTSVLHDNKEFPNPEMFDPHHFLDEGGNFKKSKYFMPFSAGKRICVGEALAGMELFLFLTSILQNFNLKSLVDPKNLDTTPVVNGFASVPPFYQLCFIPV
Sequence of Cytochrome P450 2C19 (Homo sapiens) (P33261 whole entry, looked up): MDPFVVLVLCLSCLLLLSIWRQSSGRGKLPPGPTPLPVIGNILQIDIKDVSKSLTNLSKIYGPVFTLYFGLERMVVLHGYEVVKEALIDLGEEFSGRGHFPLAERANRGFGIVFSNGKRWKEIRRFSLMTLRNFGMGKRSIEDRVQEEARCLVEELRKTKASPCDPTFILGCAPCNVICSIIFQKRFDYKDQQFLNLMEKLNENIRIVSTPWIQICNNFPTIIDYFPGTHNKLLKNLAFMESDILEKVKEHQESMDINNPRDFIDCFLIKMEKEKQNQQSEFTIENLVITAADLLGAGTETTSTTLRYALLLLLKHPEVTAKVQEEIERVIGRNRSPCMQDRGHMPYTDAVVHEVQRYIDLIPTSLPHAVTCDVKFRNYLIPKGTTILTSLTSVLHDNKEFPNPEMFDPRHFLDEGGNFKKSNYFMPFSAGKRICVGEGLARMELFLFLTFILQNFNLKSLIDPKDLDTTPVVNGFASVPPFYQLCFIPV
Sequence of Cytochrome P450 1A2 (Homo sapiens) (P05177 whole entry, looked up): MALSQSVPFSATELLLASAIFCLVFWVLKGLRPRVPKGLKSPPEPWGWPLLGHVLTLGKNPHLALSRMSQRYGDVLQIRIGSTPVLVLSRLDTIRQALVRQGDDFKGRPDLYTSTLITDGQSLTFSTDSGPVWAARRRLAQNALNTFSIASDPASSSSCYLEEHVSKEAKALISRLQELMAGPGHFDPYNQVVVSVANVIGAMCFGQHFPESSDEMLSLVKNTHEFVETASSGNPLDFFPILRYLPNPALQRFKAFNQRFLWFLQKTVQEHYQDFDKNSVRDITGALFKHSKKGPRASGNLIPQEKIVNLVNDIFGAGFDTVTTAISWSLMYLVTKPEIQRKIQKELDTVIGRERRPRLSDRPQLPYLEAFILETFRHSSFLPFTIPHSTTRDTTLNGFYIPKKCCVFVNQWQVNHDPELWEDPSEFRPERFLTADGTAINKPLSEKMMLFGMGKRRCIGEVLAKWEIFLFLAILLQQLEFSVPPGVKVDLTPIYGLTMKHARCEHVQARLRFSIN
Sequence of Voltage-gated inwardly rectifying potassium channel KCNH2 (Homo sapiens) (Q12809 whole entry, looked up): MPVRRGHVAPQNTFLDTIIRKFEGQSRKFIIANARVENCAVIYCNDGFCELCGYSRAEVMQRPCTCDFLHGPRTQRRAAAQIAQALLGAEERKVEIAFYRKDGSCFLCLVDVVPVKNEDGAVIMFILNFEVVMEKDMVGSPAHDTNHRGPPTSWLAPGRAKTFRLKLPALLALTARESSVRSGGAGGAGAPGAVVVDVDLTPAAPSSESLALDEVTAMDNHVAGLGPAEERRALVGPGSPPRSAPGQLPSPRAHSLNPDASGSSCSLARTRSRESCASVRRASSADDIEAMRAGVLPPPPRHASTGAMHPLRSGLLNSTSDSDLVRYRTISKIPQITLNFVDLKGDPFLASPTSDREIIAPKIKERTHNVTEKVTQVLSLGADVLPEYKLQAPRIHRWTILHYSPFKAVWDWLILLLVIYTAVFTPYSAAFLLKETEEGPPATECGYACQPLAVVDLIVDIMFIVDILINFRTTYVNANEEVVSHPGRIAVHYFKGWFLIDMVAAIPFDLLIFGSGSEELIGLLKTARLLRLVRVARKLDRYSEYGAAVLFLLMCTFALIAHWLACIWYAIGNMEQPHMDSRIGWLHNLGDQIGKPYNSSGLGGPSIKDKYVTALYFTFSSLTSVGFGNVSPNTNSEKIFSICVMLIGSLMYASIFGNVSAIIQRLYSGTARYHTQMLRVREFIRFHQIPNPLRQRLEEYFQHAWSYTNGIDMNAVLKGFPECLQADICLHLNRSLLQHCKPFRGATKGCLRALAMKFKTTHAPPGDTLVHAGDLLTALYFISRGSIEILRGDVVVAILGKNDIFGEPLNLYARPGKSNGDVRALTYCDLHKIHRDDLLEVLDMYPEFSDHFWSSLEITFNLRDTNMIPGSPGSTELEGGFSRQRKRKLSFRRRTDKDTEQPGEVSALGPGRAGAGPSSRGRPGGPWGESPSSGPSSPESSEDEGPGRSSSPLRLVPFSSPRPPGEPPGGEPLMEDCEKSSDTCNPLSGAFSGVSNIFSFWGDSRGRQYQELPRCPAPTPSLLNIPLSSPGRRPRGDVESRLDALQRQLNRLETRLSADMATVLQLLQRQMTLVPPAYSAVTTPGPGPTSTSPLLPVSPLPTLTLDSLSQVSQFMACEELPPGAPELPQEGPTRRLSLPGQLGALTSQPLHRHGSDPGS

Consider `C=C(C)C1CC=C(C)CC1` (stereo not drawn), for which the Potency entry in test [1], in test [2], in [3], in test [4], in [5] and in test [6] was “inactive” in each case. In addition, the Potency entry in test [7], in [8], in [9], in test [10], in test [11] and in test [12] was “inactive” in each case.

Consider `OC[C@H]1O[C@@H]2O[C@H]3[C@H](O)[C@@H](O)[C@@H](O[C@H]4[C@H](O)[C@@H](O)[C@@H](O[C@H]5[C@H](O)[C@@H](O)[C@@H](O[C@H]6[C@H](O)[C@@H](O)[C@@H](O[C@H]7[C@H](O)[C@@H](O)[C@@H](O[C@H]8[C@H](O)[C@@H](O)[C@@H](O[C@H]1[C@H](O)[C@H]2O)O[C@@H]8CO)O[C@@H]7CO)O[C@@H]6CO)O[C@@H]5CO)O[C@@H]4CO)O[C@@H]3CO`, for which the Potency entry in [1], in [2], in [3], in test [4], in [5] and in test [6] was “inactive” throughout. The Potency result in [9], in [10], in test [11] and in test [12] was “inactive” in each case. For the same compound, the Potency in test [8] is 31.8 µM (active) and inactive.

For the compound `O=C1OC2(c3cc(Br)c(O)c(Br)c3Oc3c2cc(Br)c(O)c3Br)c2c(Cl)c(Cl)c(Cl)c(Cl)c21`, the Potency in test [1] was 6.87 µM (active) and 14.8 µM (active); in [3] it was 9.7 µM (active) and 16.6 µM (active); in [7], 24.2 µM (active); in test [8] it was 38.4 µM (active); in [9], 10 µM (active) and 17.2 µM (active); in [10], 12.6 µM (active). In addition, the Potency in [12] is 71.1 µM (active) and inactive. Further, the Potency result in test [2], in test [4] and in test [11] was “inactive” each time.

With `C=CC(C)(CCC=C(C)C)OC(C)=O` (stereo not drawn), the Potency entry in test [1], in [2], in test [3], in [4], in test [7] and in test [10] was “inactive” throughout. For the same compound, the Potency entry in test [11] is “inactive”. The Potency result was “inactive and 17.8 µM (active)” in test [8]; “inactive and 35.6 µM (active)” in test [9]; “inactive and 28.3 µM (active)” in test [12].

For the compound `c1cc(N(CC2CO2)CC2CO2)ccc1OCC1CO1` (stereo not drawn), the Potency in test [1] was 48.6 µM (active) and 27.3 µM (active); in [3], 54.5 µM (active) and 27.3 µM (active); in test [4], 48.6 µM (active) and 24.3 µM (active); in test [7], 56.4 µM (active); in test [8] it was “inactive and 79.6 µM (active)”; in test [9] it was 63.4 µM (active) and 39.9 µM (active). Further, the Potency in [10] is 63.3 µM (active). Also, the Potency entry in [2], in [11] and in test [12] was “inactive” throughout.

On to `OC1CCCCCCCCCCC1`, for which the Potency result in [1], in test [2], in test [3], in test [7], in test [8] and in test [9] was “inactive” each time. Moreover, the Potency result in test [11] is “inactive”. Besides, the Potency in test [4] was 61.7 µM (active) and inactive; in [10], 25.2 µM (active).

On to `c1ccncc1`, for which the Potency entry in [1], in test [2], in test [3], in test [4], in [7] and in [8] was “inactive” each time. In addition, the Potency entry in test [9], in test [10], in test [11] and in test [12] was “inactive” in each case.

`c1ccc2c(c1)Oc1ccccc1S2`: the Potency entry in [1], in test [2], in test [3], in test [4], in [7] and in test [12] was “inactive” throughout. Besides, the Potency result in test [8] is “inactive and 71 µM (active)”; in [10], 12.8 µM (active) and 8.94 µM (active).

As for `COc1c(Cl)c(Cl)c(Cl)c(Cl)c1Cl`, the Potency entry in test [1], in test [2], in test [3], in test [4], in test [7] and in [8] was “inactive” each time. For the same compound, the Potency entry in [9], in test [11] and in test [12] was “inactive” each time. Also, in [10], the Potency was 28.4 µM (active) and 5.03 µM (active).

Turning to `CC(C)Oc1ccc2c(=O)c(-c3ccccc3)coc2c1`, the Potency result in test [2], in [3], in test [5], in test [7], in test [8] and in [11] was “inactive” each time. Further, the Potency entry in [12] was “inactive”. Further, the Potency was 2.98 µM (active) and 1.06 µM (active) in test [4]; 17.4 µM (active) and 27.5 µM (active) in test [9]; 12.3 µM (active) and 6.45 µM (active) in [10].

Consider `CCC(C)c1ccccc1O` (stereo not drawn), for which the Potency entry in test [1], in test [2], in [3], in test [4], in [7] and in [8] was “inactive” in each case. Also, the Potency entry in test [11] and in test [12] was “inactive” throughout.

With `CC1=CC2C3CC(C=C3C)C2C1` (stereo not drawn), the Potency result in test [1], in [2], in test [3], in test [7], in [9] and in test [10] was “inactive” throughout. In addition, the Potency entry in test [11] was “inactive”. For the same compound, the Potency entry in [4] was “inactive and 27.3 µM (active)”; in [8] it was “inactive and 39.9 µM (active)”; in test [12], “inactive and 12.6 µM (active)”.

As for `O=C(c1ccc(OCCN2CCCCC2)cc1)c1c(-c2ccc(O)cc2)sc2cc(O)ccc12`, the Potency in test [1] is 54.5 µM (active) and 61.1 µM (active) and 26.6 µM (active); in test [3] it was 61.2 µM (active) and 61.1 µM (active); in test [11], 21.9 µM (active) and 43.6 µM (active). Also, the Potency entry in [2] was “inactive”.

Turning to `CC(C)CC(C)(O)C#CC(C)(O)CC(C)C` (stereo not drawn), the Potency in [1] is 15 µM (active) and inactive; in test [2], 42.4 µM (active) and inactive. Besides, the Potency result in test [3] and in test [11] was “inactive” throughout.

On to `CC(=O)O[C@]1(C(C)=O)CC[C@H]2[C@@H]3C=C(Cl)C4=CC(=O)[C@@H]5C[C@@H]5[C@]4(C)[C@H]3CC[C@@]21C`, for which the Potency entry in test [2], in test [3], in [5], in test [6], in test [7] and in [10] was “inactive” in each case. Besides, the Potency entry in test [11] and in test [12] was “inactive” throughout. Further, the Potency was 61.1 µM (active) and inactive in test [4]; “inactive and 39.9 µM (active)” in test [8]; 15.9 µM (active) and 31.7 µM (active) and 13.8 µM (active) in test [9].

Take `O=C1c2cccc(O)c2C(=O)c2c(O)cccc21`: the Potency result in test [1], in [2], in test [3], in test [4], in [5] and in test [6] was “inactive” in each case. Also, the Potency entry in [7], in test [11] and in test [12] was “inactive” each time. Also, the Potency in test [8] was 28.6 µM (active) and 38.9 µM (active); in test [10], 9.03 µM (active) and 6.45 µM (active).

For the origin of these results see PubChem BioAssay (Tox21).
